In PubChem BioAssay (NCI):
The panel holds about 79,000 compounds, 15% with a hit somewhere; the sample as a whole holds those more often. Values without a mark were called inactive. The source made the active and inactive calls. Rule as the data show it: active = growth inhibition above about 70%; inactive = the rest.

How the values were obtained:
[1] = NCI Yeast Anticancer Drug Screen. Data for the rad50 strain (AID 155);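 also: 0% = growth of vehicle-only cultures of the same strain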; details: S. cerevisiae rad50 strain growth inhibition; at 50.0 µM; stronger effect = higher value
In short: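 Growth of the mutant yeast was measured after compound exposure and referenced to vehicle-treated cultures.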

[2] = NCI Yeast Anticancer Drug Screen. Data for the mec2-1 strain (AID 157); details: S. cerevisiae mec2-1 strain, at 50.0 µM, stronger effect = higher value
In short: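 Growth inhibition is read against vehicle-treated controls after compound exposure of the mec2-1 yeast strain, which is defective in DNA damage repair or cell cycle control.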

[3] = NCI Yeast Anticancer Drug Screen. Data for the sgs1 mgt1 strain (AID 161);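 also: 0% = growth of cultures given vehicle only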; details: S. cerevisiae sgs1 mgt1 strain, at 50.0 µM, stronger effect = higher value
In short: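 Growth of a repair-deficient yeast mutant was monitored after compound treatment and expressed as inhibition relative to vehicle-treated cultures.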

[4] = NCI Yeast Anticancer Drug Screen. Data for the cln2 rad14 strain (AID 165);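 also: 0% = growth equal to vehicle treated cultures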; details: S. cerevisiae cln2 rad14 strain, at 50.0 µM, stronger effect = higher value
In short: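 Growth inhibition, relative to vehicle-treated controls, is the read-out. The test organism is a yeast strain with defined genetic alterations, cln2 rad14.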

[5] = NCI Yeast Anticancer Drug Screen. Data for the bub3 strain (AID 167); details: S. cerevisiae bub3 mutant strain, at 50.0 µM, stronger effect = higher value
In short: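 Whole-cell yeast assay. The mutant strain was incubated with compounds, and growth inhibition was determined by comparison with vehicle-treated cells.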

[6] = NCI Yeast Anticancer Drug Screen. Data for the mlh1 rad18 strain (AID 175); details: S. cerevisiae mlh1 rad18 strain growth inhibition; at 50.0 µM; stronger effect = higher value
In short: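 Cells of a genetically altered yeast strain, deficient in DNA damage repair, were treated with compound. Their growth was then compared with that of vehicle-treated cultures to give inhibition.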

Structure (SMILES) | growth inhibition [1] | growth inhibition [2] | growth inhibition [3] | growth inhibition [4] | growth inhibition [5] | growth inhibition [6]
O=C(Nc1ccccc1)C1(Cl)CCCCC1 | 11.7% | -7.35% | -8.7% | -16.9% | -4.7% | 1.8%
Nc1nnc(CCCCCCCc2nnc(N)o2)o1 | -6.25% | 12.6% | 3.45% | 7.5% | 6.85% | 13.2%
Cc1cccc2c1sc1c(C)cc(C(=O)CCC(=O)O)cc12 | 9% | 11.2% | 5.3% | 3.4% | 20.4% | 25.4%
O=C(CCN1CCCC1)Nc1ccc2sc3ccccc3c(=O)c2n1 | 38.5% | -61.8% | 8.75% | 9.7% | 16.6% | 10.6%
O=C(Cc1ccccc1)NN1C(=O)/C(=C\c2ccccc2O)SC1=Nc1ccccc1 | 1.15% | -6.3% | 31.4% | 13.5% | -6.95% | 7.25%
c1ccc(-c2oc3ccccc3c2-c2ccc(OCCN3CCCC3)cc2)cc1 | 99.5% (active) | 99.6% (active) | 99.7% (active) | 99.3% (active) | 99.3% (active) | 99.5% (active)
O=c1c(O)c(-c2ccc(O)cc2O)oc2cc(O)cc(O)c12 | -8.35% | -29.2% | -3.55% | 3.5% | -19.4% | -26.8%
Cn1c2ccc(Br)cc2c2cc(Br)cc([N+](=O)[O-])c21 | 6.55% | 5.05% | 14.9% | -4.95% | -2.05% | 15.3%
C=C1CN(CCc2ccccc2)C(=S)S1 | 55.6% | 19.1% | 22.4% | 3.65% | 1.35% | 11.4%
CCCCCCCCCCCC1=C(O)C(=O)C(Br)=C(O)C1=O | 39.6% | 14.3% | 44.9% | 19.1% | -9.65% | 49.9%
O=C(C[n+]1cc(Br)cc(Br)c1)c1ccc(Cl)cc1 | -9.6% | -15.8% | -13% | -13.8% | -30.1% | -7.9%
COC1(OC)C2(Cl)C(Cl)=C(Cl)C1(Cl)C1CCCCC12 (stereo unspecified) | 12.7% | 11.1% | 15.5% | -57% | -5.15% | 2.3%
COc1ccc(/C=N\N2CN(C(CC(N)=O)C(=O)O)C(O)(CCl)N=C2N)cc1OC (stereo unspecified) | 9.1% | -6.9% | 3.1% | -5.65% | 6.8% | -0.1%
CCOP(=O)(OCC)/C(=C/NC(=S)c1cccnc1)C(=O)OC | -11% | -1% | -13% | -7.75% | 17.6% | -2.2%
O=[n+]1c2ccccc2n([O-])c2cn(-c3ccccc3)c(-c3ccccc3)c21 | 73.5% (active) | 67.4% | 88.3% (active) | 80.5% (active) | 46.9% | 89.2% (active)
O=C(OC1OC(COCc2ccccc2)C(OCc2ccccc2)C1OCc1ccccc1)c1ccc([N+](=O)[O-])cc1 (stereo unspecified) | 25.2% | -12.2% | 16.2% | -26.1% | -5.3% | -1.35%
Cc1cccc(-c2cc(=O)c3cccnc3[nH]2)c1 | 2.05% | -1.45% | 9.35% | 4.05% | -13% | 1.25%
O=C1C2=C(c3ccccc31)C(c1ccc(Cl)cc1)NC(=S)N2 (stereo unspecified) | 52.6% | 26.5% | 57.8% | 35.2% | 44.4% | 60.1%
CCCCCC(C)C(C#N)C(=O)OCC (stereo unspecified) | 1.2% | -18.4% | -14.4% | -3.75% | -18.9% | -20.9%
CN(CC(C)(C)C(O)c1ccccc1)C(=O)c1ccccc1 (stereo unspecified) | 0.95% | -5.7% | 12.7% | 20.7% | 8.2% | 12.6%
CCCCCCCCCCCCCCCCCCNC(=O)Nc1cc(C(C)C)ccc1C | -13.3% | -22.1% | -14.8% | -47.1% | -2.7% | -30.6%

Structure (SMILES) | growth inhibition [1] | growth inhibition [2] | growth inhibition [3] | growth inhibition [4] | growth inhibition [5] | growth inhibition [6]
CC(=O)c1cc(C)ccc1Br | 7.2% | 6.65% | -16.3% | 0.5% | -7.85% | 7.35%
CNC(=O)n1cnc2ccccc21 | 33.2% | 30.4% | 37% | 13.1% | 60% | 25.3%
CC(C)CNc1ncnc2c1ncn2C | -2.2% | -4.85% | -4% | -18.9% | 1.1% | -0.25%
CC(Oc1ccc2ccccc2c1I)C(=O)O (stereo unspecified) | 27.9% | 12.8% | 37.8% | 18.6% | 57.4% | 36.8%
Cc1ccccc1/C=N\NC(=O)CCCC(=O)N/N=C/c1ccccc1C | -8.9% | 2.5% | -25.5% | 8.7% | 24.4% | -9.4%
CCN(CC)CCCC(C)NC(=O)c1ccc2c(c1)C(=O)c1ccccc1C2=O (stereo unspecified) | 6% | 19.1% | 16.9% | 36.4% | -17.7% | -33.9%
O=C(/C=C/c1ccc(Cl)c(Cl)c1)c1ccc2ccccc2c1 | 28.2% | 1.95% | -3.7% | -8.6% | 11.2% | 20.2%
Nc1ccc(C(=O)CC(N)C(=O)O)cc1O (stereo unspecified) | -9.7% | 21.4% | -6.9% | -17.9% | 6.95% | 11.3%
CCOc1ccc(N2C(=O)NC3(c4ccccc4)N(C)C(=O)N(C)C23c2ccccc2)cc1 (stereo unspecified) | -2.7% | -7.95% | 13.8% | 1.3% | 17.1% | -16.8%
O=S(=O)(O)c1cc(O)c(N=NC2S(=O)(=O)OCCOS2(=O)=O)c2ccccc12 | 7.45% | 2.7% | 31.2% | -9.2% | 16.8% | -4.05%
CSc1ncc(CO)c(Nc2ccccc2Cl)n1 | 2.8% | 14.4% | -19.4% | -14% | 12.3% | 1.55%
N#Cc1c(C#N)c(-c2ccco2)n(/N=C/c2ccco2)c1N | 4.55% | 0.6% | -34.5% | -6.75% | -25.8% | -37.4%
Clc1ccc(/C=N/N2CCN(/N=C/c3ccc(Cl)cc3)CC2)cc1 | -3.1% | -10.3% | -0.2% | -5.35% | 13.2% | -15%
O=C(c1ccccc1)C1(c2ccccc2)CCCCC1 | 19.6% | 15.6% | 20.1% | -10.6% | 0.45% | 32.6%
O=S(=O)(Nc1nccs1)c1ccc(NCc2c3ccccc3nc3ccccc23)cc1 | 62.2% | 54.7% | 42.3% | 30% | 17.7% | 49.5%
CC(=O)OC(C)C(C)Br (stereo unspecified) | 9.75% | 4.4% | -9.35% | -25.1% | -13% | 4.9%
CCOC(=O)C(C)(NC(=O)c1ccc(NCc2ccc3nc(NC(=O)c4ccccc4)nc(NC(=O)c4ccccc4)c3c2)cc1)C(=O)OCC | -4.1% | -24% | 7.5% | -24.1% | -16.5% | -8.45%
O=NN(CCCl)C(=O)NC1CCC(CC2CCC(NC(=O)N(CCCl)N=O)CC2)CC1 (stereo unspecified) | 24.9% | 5.6% | 8.05% | 29.5% | -6.45% | 10.6%
c1ccc2cc(N=NNc3ccc4ccccc4c3)ccc2c1 | 63.6% | -4.1% | 27.9% | -30.6% | 47.5% | 74% (active)
Cc1c(O)ccc2c(O)c(NC(=O)c3ccc4c(c3)CCC(C)(C)O4)c(=O)oc12 | 4.95% | -22.9% | 7.95% | -95.5% | -21.5% | 21.1%
